Test results from the supplement of paper PMC9694430.

Test system: LOC_OS04G35114-cb001
Test: thermal shift delta Tm vs DMSO control; higher = stronger stabilization (binding)
Details: 12.5 µM; protein concentration 2 µM
Outline: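 Compounds dissolved in DMSO were added to purified rice kinase domain constructs, which had been expressed in E. coli, for differential scanning fluorimetry. Each well held 19.5 μl of 2 μM kinase in 100 mM potassium phosphate pH 7.5, 150 mM NaCl, 10% glycerol and 5 × SYPRO Orange. Fluorescence was followed from 25°C to 95°C at a rate of 0.05°C/s. Shifts in Boltzmann-fitted melting temperature are triplicate means relative to DMSO-only protein.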

Question: Which “thermal shift delta Tm” value does the source give for `COc1cc(Nc2ncc(F)c(Nc3ccc4c(n3)NC(=O)C(C)(C)O4)n2)cc(OC)c1OC` [R406 (free base)] here?
Answer: 2.9 °C

Question: For `Cc1ccc(S(=O)(=O)/C=C/C#N)cc1`, which “thermal shift delta Tm” value is on record?
Answer: 0.08 °C

Question: With `O=c1c(O)c(-c2ccc(O)c(O)c2)oc2cc(O)cc(O)c12` [Quercetin] as the molecule, how does the “thermal shift delta Tm” value read?
Answer: 4.71 °C

Question: How did the “thermal shift delta Tm” value turn out when `C[C@H]1CNC(=O)c2cnn3ccc(nc23)N[C@H](C)c2cc(F)ccc2O1` was run?
Answer: 2.45 °C

Question: `C[C@@H](Nc1cc(F)cc(F)c1)c1cc(C(=O)N(C)C)cc2c(=O)cc(N3CCOCC3)oc12` was tested. Which “thermal shift delta Tm” value did it give?
Answer: 0.51 °C

Question: How did the “thermal shift delta Tm” value turn out when `Nc1cccc(-c2cc3c(Oc4cccc(O)c4)ncnc3[nH]2)c1` was run?
Answer: 4.56 °C

Question: For `CC[C@H](CO)Nc1nc(NCc2ccccc2)c2ncn(C(C)C)c2n1` [Roscovitine (Seliciclib,CYC202)], which “thermal shift delta Tm” value is on record?
Answer: 0.57 °C

Question: With `CCn1c(=O)c(-c2ccc(Cl)cc2Cl)cc2cnc(Nc3ccc(N4CCNCC4)c(F)c3)nc21` as the molecule, how does the “thermal shift delta Tm” value read?
Answer: 11 °C

Question: How did the “thermal shift delta Tm” value turn out when `Cc1c[nH]c2nc(Nc3ccc(N4CCN(C)CC4)c(F)c3)nc(-c3cccc(CC#N)c3)c12` was run?
Answer: 12.4 °C

Question: For `N#C/C(=C(/N)Sc1ccc(N)cc1)c1ccccc1C(F)(F)F`, which “thermal shift delta Tm” value is on record?
Answer: 0.28 °C

Question: How did the “thermal shift delta Tm” value turn out when `FC(F)(F)c1ccc(CNc2ccc(Cc3c[nH]c4ncc(Cl)cc34)cn2)cn1` [Pexidartinib (PLX3397)] was run?
Answer: 9.82 °C

Question: Which “thermal shift delta Tm” value does the source give for `COc1cc(N2CCC(N(C)C)CC2)ccc1Nc1ncc(Cl)c(Nc2ccccc2P(C)(C)=O)n1` here?
Answer: 4.67 °C

Question: How did the “thermal shift delta Tm” value turn out when `CCN(CC)CCNC(=O)c1c(C)[nH]c(/C=C2\C(=O)Nc3ccc(F)cc32)c1C` [Sunitinib Malate] was run?
Answer: 10.1 °C

Question: Which “thermal shift delta Tm” value does the source give for `CCC(=O)Nc1cccc(Oc2nc(Nc3ccc(N4CCN(C)CC4)cc3OC)ncc2Cl)c1` here?
Answer: 0.8 °C
